FLuc counter = counter-screen for miR-21 project: firefly luciferase inhibitors or activators. 360,000 compounds, 6.9% hits. purified FLuc, Km substrates, luminescence inhibition. P08659. AID 588342. Potency, µM (titrated, usually from 57.5 µM), most hits filed as inhibitors; also: nearly all actives have a fitted effect of over 55% in size
Target sequence (P08659 whole entry, looked up): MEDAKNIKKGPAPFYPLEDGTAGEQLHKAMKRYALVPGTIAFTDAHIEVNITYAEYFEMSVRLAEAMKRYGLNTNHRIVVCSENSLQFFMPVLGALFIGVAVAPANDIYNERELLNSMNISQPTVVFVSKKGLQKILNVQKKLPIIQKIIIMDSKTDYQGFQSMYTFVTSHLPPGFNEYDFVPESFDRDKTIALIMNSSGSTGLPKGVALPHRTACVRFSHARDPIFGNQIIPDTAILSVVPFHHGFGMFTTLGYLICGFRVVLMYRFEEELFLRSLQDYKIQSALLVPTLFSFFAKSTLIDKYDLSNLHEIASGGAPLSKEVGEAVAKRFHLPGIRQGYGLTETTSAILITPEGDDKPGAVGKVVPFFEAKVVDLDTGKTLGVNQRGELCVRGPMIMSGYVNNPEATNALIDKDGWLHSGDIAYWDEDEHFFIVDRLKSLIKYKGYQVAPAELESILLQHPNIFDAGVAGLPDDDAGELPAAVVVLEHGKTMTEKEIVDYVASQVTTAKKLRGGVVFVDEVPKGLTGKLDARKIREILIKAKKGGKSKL
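Purified P. pyralis luciferase (10nM final) with 10uM D-luciferin and 10uM ATP (Km levels) in 50mM Tris acetate pH 7.5, 10mM Mg acetate, 0.01% Tween-20, 0.05% BSA; qHTS 6-point titration, ~60 µM downward; luminescence read.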
Rab9 prom act = activators of Rab9 promoter | Huh7 Rab9 promoter-luciferase reporter, luminescence, 24 h | Potency, µM (titrated, usually from 9.22 µM), most hits filed as activators | 320,000 compounds, 2.8% hits; also: nearly all actives have a fitted effect of over 60% in size
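Luminescence from Amplite-detected luciferase (10 minutes, ambient) reports Rab9 promoter activation. Before that, stable Rab9-luciferase Huh7 cells (1500/well, reduced-serum OP-MEM I plus 10% FBS) were exposed to compound for 24 hours at 37C.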
NPC1 promoter act = NPC1 promoter activation | Huh7 NPC1 promoter luciferase reporter, 24 h | AID 485313 | Potency, µM (doses to about 9.22 µM), most hits filed as activators | 320,000 compounds, 2.4% hits; also: nearly all actives have a fitted effect of over 60% in size
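NPC1 promoter–luciferase Huh7 cells; 24 h compound; luminescence.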
SMN2 splice up = increases expression of the SMN2 splice variant; HEK293 SMN2-luciferase splicing reporter, luminescence, 30-36 h; Potency, µM (doses to about 46.1 µM), usual class: activators; 210,000 compounds, 2.8% hits; also: nearly all actives have a fitted effect of over 55% in size
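HEK293 cells carry an SMN2 minigene-luciferase reporter in which exon 7 inclusion puts luciferase in frame. Cells were seeded at 2000 cells/well, attached for 10-12 hours, then exposed to compounds for 30-36 hours at 37C before ONE-Glo luminescence.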
KinaseGlo FLuc = counter-screen: inhibitors of Kinase-Glo firefly luciferase; Kinase-Glo luciferase, ATP luminescence, 8 min; 200,000 compounds, 0.28% hits; Q27757; Potency, µM (series often up to 38.3 µM), most hits filed as inhibitors; AID 1379; also: nearly all actives have a fitted effect of over 60% in size
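Substrate mix (final 50 mM imidazole pH 7.2, 50 mM KCl, 7 mM MgCl2, 10 uM ATP, 0.01% Tween 20, 0.05% BSA) plus pin-tool compound, then Kinase-Glo detection mix; 8 min ambient, luminescence read.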
ELG1 genotoxic = induces genotoxicity in HEK293T cells with luciferase-tagged ELG1; HEK293T ELG1-luciferase reporter, luminescence, 16 h; Potency, µM (top dose mostly 46 µM), hits mostly activators; 330,000 compounds, 1.3% hits; also: nearly all actives have a fitted effect of over 60% in size
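Luminescence read-out: rising ELG1-luciferase signal, reflecting elevated ELG1 protein under genetic stress, flags genotoxic compounds. Cells were treated for 16 hr at 37 °C before ONE-Glo detection.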
A number is an active result; 0 = inactive; ? = inconclusive; - = not tested or not shown. Rows were chosen to be rich in hits. Some 7.4% of all compounds tested hit in one or more screens of this group. Calls follow the shape of the dose curve; as a rule, active = well fitted curve in the direction sought with a large enough effect; inconclusive = small, poorly fitted or top-dose-only effect, or another doubt; inactive = no such curve, though single readings can be large; an effect the other way counts as inactive or inconclusive.

SMILES	FLuc counter	Rab9 prom act	NPC1 promoter act	SMN2 splice up	KinaseGlo FLuc	ELG1 genotoxic
Cc1ccc(N2CC(NC(=O)C3CCCCC3)CC2=O)cc1C (stereo not drawn)	0	-	-	-	-	-
Cc1ccccc1C(=O)NNC(=O)CSc1nc2ccccc2c(=O)[nH]1	0	0	0	-	-	0
CSC1=NSC2=NC(=O)/C(=C\c3ccc(OC(=O)c4ccco4)cc3)C(=N)N12	19µM	1.6µM	3.5µM	-	-	?
Cc1ccc2nc(N3CCOCC3)c(C=O)cc2c1	21µM	0	0	-	-	?
O=C(CSc1ncccn1)NC(=O)Nc1ccc2c(c1)OCCO2	23.9µM	0	0	0	0	0
c1ccc2c(c1)CCN(c1nc3cc4c(cc3s1)OCO4)C2	1.3µM	1.3µM	1.6µM	2.2µM	?	0.46µM
Cc1ccc(-n2ncc3c(N4CCC(C)CC4)ncnc32)cc1C	1.5µM	-	-	-	-	-
O=C(O)CCN1C(=O)/C(=C\c2cccc(Oc3ccccc3)c2)SC1=S	23.9µM	0	0	-	-	0
O=C(Nc1nc(SCc2ccc(F)cc2)ns1)c1ccco1	21.3µM	0	0	17.8µM	0	0
COc1ccc(OC)c(S(=O)(=O)Nc2cccc(-c3ccc(N4CCCCCC4)nn3)c2)c1	17µM	0	0	-	-	0
O=C(Nc1ccc(CN2CCOCC2)cc1)c1ccc(Br)cc1	?	0	?	-	-	?
CCOCC(=O)Nc1c(C(=O)Nc2ccc3c(c2)OCCO3)oc2ccccc12	0	0.708µM	1.41µM	2.82µM	0	?
CCS(=O)(=O)Nc1cccc(-c2ccc3nnc(C)n3n2)c1	0	0	0	0	0	?
O=C(COc1ccccc1)NC(=S)N1CCc2ccccc21	?	0	0	?	0	0
CCOc1ccc(/C=C2\SC(=S)N(CCC(=O)N(CCO)c3ccccc3)C2=O)cc1	9.53µM	0	0	-	-	0
COc1ccc(OC)c(/C=N/NC(=O)c2cc3c(OC)cc(OC)cc3[nH]2)c1	15µM	0	0	-	-	0
C/C(=C\C(=O)c1ccc(C)o1)Nc1ccc(C(=O)O)cc1C	9.5µM	0	0	0	0	0
NS(=O)(=O)c1ccc(CCNC(=O)c2ccc3c(c2)OCO3)cc1	0	0	0	-	-	0
COc1ccc(S(=O)(=O)Nc2ncccc2C)c2ccccc12	0	0	0	-	-	0
Nc1nc(Nc2ccc(Cl)cc2Cl)nc(C(F)(F)F)n1	?	?	?	?	0	18µM
Cc1c(C(=O)N(C)C)sc2c1c(=O)n(-c1ccc(Cl)c(Cl)c1)c(=O)n2CC(=O)Nc1ccc(Br)cc1F	0	-	-	-	-	-
O=C(CSc1nnc(NC(=O)c2c(F)cccc2F)s1)Nc1ccccc1F	?	0	0	-	-	0
Nc1ncnc2c1ncn2[C@@H]1O[C@H](COP(=O)(O)OP(=O)(O)OP(=O)(O)OP(=O)(O)OC[C@@H]2O[C@H](n3cnc4c(N)ncnc43)[C@@H](O)[C@H]2O)[C@@H](O)[C@H]1O	-	0	0	?	-	-
CCOc1ccc(NC(=O)c2ccc3nccnc3c2)cc1	17µM	?	0	0	0	?
COc1cc(/C=N/NC(=O)c2cc(-c3ccccc3)n[nH]2)ccc1O	-	-	-	-	0	-
SMILES	FLuc counter	Rab9 prom act	NPC1 promoter act	SMN2 splice up	KinaseGlo FLuc	ELG1 genotoxic
COc1ccc(N2CCN(C(=O)c3c(C)oc4ncn(CC(C)C)c(=O)c34)CC2)cc1	0	-	-	-	-	-
O=C(/C=C/c1cccs1)c1ccc(N2CCOCC2)cc1	0.24µM	2.2µM	3.5µM	0	?	?
COc1ccccc1N1CCN(C(=O)Cn2cnc3onc(-c4ccc(F)cc4)c3c2=O)CC1	0	-	-	-	-	-
CCCc1ccc2oc(C(=O)N(C)Cc3nccs3)c(C)c2c1	15µM	?	?	-	-	23µM
COc1cc(C)nc(Nc2nc(C)c(C(C)=O)s2)n1	0	0	0	-	-	0
C/C(=N\NC(=O)CN1CCN(S(=O)(=O)c2ccc(C)cc2)CC1)c1ccncc1	0	0	0	-	-	0
COc1ccc(/C=N/Nc2nncc3ccccc23)c(OC)c1	9.5µM	?	?	13µM	0	?
CC(=O)Nc1cccc(NC(=O)COc2ccc3c(c2)CCC3)c1	8.5µM	0	0	-	-	0
COc1cccc(N2CCN(C(=O)c3ccc4nc(N5CCCCC5)sc4c3)CC2)c1	19µM	?	?	0	0	?
Cc1ccc(C(=O)Nc2ccc(Cl)cn2)cc1	1.35µM	?	0	7.94µM	0	2.31µM
Cc1cc(C)nc(N/N=C/c2cc3c(cc2[N+](=O)[O-])OCO3)n1	0	0	0	0	0	0
O=c1c2sc3ccccc3c2n(Cc2cccc(F)c2)c(=O)n1CCc1ccccc1	?	-	-	0	-	-
COc1ccc(/C=C/c2nc3ccccc3n2Cc2ccc(OC)c(OC)c2)cc1	0.43µM	0.79µM	1.6µM	-	?	2.1µM
O=C(Nc1ccc2nc(SCC(=O)N3CCOCC3)sc2c1)c1ccc(Br)cc1	11µM	-	-	-	-	-
CCOC(=O)Cc1csc(NC(=O)COc2ccc(C)cc2)n1	13.5µM	0	0	-	0	0
Cc1nn(C(=O)c2ccc3c(c2)OCO3)c(N)c1-c1ccccc1	0.477µM	0	0	0	0	?
COc1cc(OC)cc(-c2nc(-c3ccc(Br)cc3)no2)c1	13µM	?	0	0	0	0
Fc1cccc(Cl)c1CSc1nnc(-c2ccncc2)o1	15µM	4.5µM	?	-	-	?
CNC(=O)c1cc2c(cn1)[nH]c1ccccc12	-	?	?	0	0	-
NNC(=O)COc1cccc2cccnc12	0	0	0	0	0	0
CC(=O)Nc1nonc1-c1nnc(SCC(=O)Nc2c(C)cccc2C)n1-c1ccccc1	0	-	-	-	-	-
CO/N=C(/CNC(=O)c1ccc(F)cc1)c1ccc(Cl)cc1	0	0	0	0	0	0
O=C(NCc1ccccc1F)c1ccc2c(c1)OCO2	?	0	0	0	0	?
Cc1cc(C)n(CC(=O)NNC(=O)C2CC(=O)N(Cc3ccccc3Cl)C2)n1 (stereo not drawn)	0	0	0	-	-	0
COc1ccc(S(=O)(=O)/N=C2\C=C(Nc3ccc(O)cc3)C(=O)c3ccccc32)cc1	?	0	0	-	-	0
Cc1cc(C)n(-c2ccc(C(=O)Nc3ccccn3)cc2)n1	6µM	0.5µM	0.89µM	1.6µM	?	?
O=C(O)c1ccccc1-c1ccc(/C=c2\sc3nc4cc(Br)cnc4n3c2=O)o1	0	0	0	0	0	0
COc1cccc(-c2csc(NC3OC(=O)c4c3ccc(OC)c4OC)n2)c1 (stereo not drawn)	?	?	0	-	-	0

Screening results (PubChem)
